Laboratory results: PubChem BioAssay (Tox21)
Results filed as inconclusive are left out. A number with no mark means an inactive call. Calls come from the whole dose curve; as a rule, active = well fitted cell-killing curve with a large enough effect in the repeat runs (not every such curve was filed as active); inconclusive = weak or mixed curves, or effect the other way; inactive = no such curve, though single readings can be large or run the other way.

Assay: qHTS assay to identify small molecule antagonists of the farnesoid-X-receptor (FXR) signaling pathway - cell viability counter screen (AID 743221); note: nearly all actives have a fitted effect of over 50% in size
Conditions: FXR-bla HEK293T viability, CellTiter-Glo luminescence, 16 h; series mostly up to 62.6 µM; activity change, negative = cytotoxicity: at the top concentration
From the text: National Center for Advancing Translational Sciences [NCATS]
NIH Chemical Genomics Center [NCGC]
U.S. Environmental Protection Agency [EPA]
National Institutes of Environmental Health Sciences [NIEHS]
National Toxicology Program [NTP]
U.S. Food and Drug Administration [FDA]
The farnesoid-X-receptor (FXR), a nuclear hormone receptor, is highly expressed in liver, intestine, kidney and adrenal cortex. Natural ligands of FXR are the bile acids (Cholic acid, Chenodeoxy cholic acid etc). FXR is an important regulator of diverse metabolic pathways, including the bile acid homeostasis, lipid and glucose metabolisms. FXR regulates the expression of target genes by binding either as a monomer or as a heterodimer with the retinoid X receptor (RXR). Numerous studies have reported that FXR exerts protective function during cholestasis, diabetes, liver regeneration, and cancer. To identify compounds that inhibit FXR signaling, GeneBLAzer FXR-UAS-bla HEK 293T cell line (Invitrogen, Carlsbad, CA) containing a beta-lactamase reporter gene under the control of a UAS response element was used to screen the Tox21 10K compound library. The cytotoxicity of the Tox21 compound library against the FXR-bla cell line was tested in parallel by measuring the cell viability using CellTiter-Glo assay in the same wells.
Tox21 Assay Protocol Summary:
FXR-bla cells were dispensed at 5000 cells/5uL/well in 1536-well black wall/clear bottom plates using a Multidrop Combi (Thermo Fisher Scientific, Waltham, MA) dispenser. After the assay plates were incubated at 37 C and 5% CO2 for 5 h, 23 nL of compounds dissolved in DMSO, positive controls or DMSO only was transferred to the assay plate by a Pintool station (Kalypsys, San Diego, CA), followed by addition of 1 uL Chenodeoxycholic acid (50 uM, final concentration in the wells). The assay plates were incubated at 37C for 16 h. After 1 uL of LiveBLAzerTM B/G FRET substrate was added using a Bioraptr Flying Reagent Dispenser (FRD) workstation (Beckman Coulter, Indianapolis, IN), the plates were incubated at room temperature for 2 h, and fluorescence intensity was measured by an Envision plate reader (PerkinElmer, Shelton, CT). For cell viability readout that measures cytotoxicity, 4uL/well of CellTiter-Glo reagent was added into the assay plates using a Bioraptr FRD. After 30 min incubation at room temperature, the luminescence intensity in the plates was measured using a ViewLux plate reader (PerkinElmer).
% is set by controls: 0 for no effect and ±100 for the full control effect.

Compound	activity change, negative = cytotoxicity
CO[C@@]1(NC(=O)CSCC#N)C(=O)N2C(C(=O)O)=C(CSc3nnnn3C)CS[C@@H]21	-5.72%
Cc1cc2c(s1)Nc1ccccc1N=C2N1CCN(C)CC1	-7.13%
CN(C)C(=O)NC1(c2ccccc2)CCN(CCC[C@]2(c3ccc(Cl)c(Cl)c3)CCCN(C(=O)c3ccccc3)C2)CC1	-19.3% [at 29.1 µM]
C=CCc1cc(OC)c(O)c(C(=O)NCCO)c1	-1.2%
O=C(Cl)c1cccc([N+](=O)[O-])c1	6.6%
CC1(C)C(=O)N(Cl)C(=O)N1Br	18.5%
O=C(O)C(=O)Cc1c[nH]c2ccccc12	4.89%
COc1cc(C)ccc1C(C)C	-12%
Cc1cn([C@@H]2O[C@H](CO)[C@@H](O)[C@@H]2F)c(=O)[nH]c1=O	-13.7%
C=O	12.5% [at 81.1 µM]
CC1(O)CSC(C)(O)CS1 (stereo not given)	-0.6%
CCCCOc1cc(C(=O)NCCN(CC)CC)c2ccccc2n1	-28.6%
CCCCCCCOC(=O)CCC	-9.1%
CCNCCO	5.15%
Cc1cc(NS(=O)(=O)c2ccc(N)cc2)nc(C)n1	2.56%
CCN(CC)CC1CCCCN1CC(=O)N1c2ccccc2C(=O)Nc2cccnc21 (stereo not given)	3.87%
Oc1ccccc1C=NCc1ccccc1	-0.498%
CC/C=C\CCOC(=O)C(C)C	0.498%
CC(=O)OC(C)OC(C)=O	4.44% [at 81.1 µM]
CC(C)(C)c1ccc(OC(=O)c2ccccc2O)cc1	1.56%

Compound	activity change, negative = cytotoxicity
ClC(Cl)Cl	-3.51%
CCOC(=O)CS	-1.14% [at 81.1 µM]
CCCN(CCC)C(=O)C(CCC(=O)O)NC(=O)c1ccccc1 (stereo not given)	2.75%
CCOc1ccccc1N	0.862%
NC/C=C/C(=O)O	6.24%
Cc1c(C(=O)NCCO)[n+](=O)c2ccccc2n1[O-]	1.21%
CCC(=O)O[C@]1(C(=O)SCF)[C@H](C)C[C@H]2[C@@H]3C[C@H](F)C4=CC(=O)C=C[C@]4(C)[C@@]3(F)[C@@H](O)C[C@@]21C	4.79%
Nc1ccc2ccccc2c1S(=O)(=O)O	2.08% [at 81.1 µM]
Cc1onc(-c2ccccc2)c1C(=O)Cl	3.76%
Cc1ncc(CO)c(CN)c1O	5.23%
CCOC(=O)C1CC(=O)C(=C(O)C2CC2)C(=O)C1 (stereo not given)	-5.58%
Cc1c[nH]c(=S)[nH]c1=O	-4.66%
CCN(O)CC	-4.51%
CCCCC1CCC(=O)O1 (stereo not given)	3.15%
O=C1Nc2ccc([N+](=O)[O-])cc2C1=O	-1.85%
CCCCCCn1c(=O)c2c(ncn2C)n(C)c1=O	-2.88%
CS(=O)(=O)c1ccc([C@@H](O)[C@@H](CF)NC(=O)C(Cl)Cl)cc1	11.2%
Cc1cc(S(=O)(=O)O)c(N)cc1Cl	2.72% [at 81.1 µM]
CC(=O)N(CC(O)CN(C(C)=O)c1c(I)c(C(=O)NCC(O)CO)c(I)c(C(=O)NCC(O)CO)c1I)c1c(I)c(C(=O)NCC(O)CO)c(I)c(C(=O)NCC(O)CO)c1I (stereo not given)	9.04%
CCCC(CCC)(C(=O)OCC)C(=O)OCC	-0.475%
